Several values for one entry are separate records, joined by “and”; a condition that tells them apart may be missing. Equal entries are not always repeated.
Assays:
Conditions in all cases: Compound concentration 20.0 uM, Protein concentration 2.0 uM, Result type QC Liability
[1] = molecular target: Tyrosine-protein kinase ABL1 (Homo sapiens) (UniProt P00519)
[2] = molecular target: Cyclin-dependent kinase 2 (Homo sapiens) (UniProt P24941)
[3] = molecular target: Casein kinase I isoform delta (Homo sapiens) (UniProt P48730)
[4] = molecular target: Glycogen synthase kinase-3 beta (Homo sapiens) (UniProt P49841)
[5] = molecular target: Mitogen-activated protein kinase 1 (Homo sapiens) (UniProt P28482)
[6] = molecular target: T1, Aurora kinase A (Homo sapiens) (UniProt O14965)
T1 sequence (whole entry): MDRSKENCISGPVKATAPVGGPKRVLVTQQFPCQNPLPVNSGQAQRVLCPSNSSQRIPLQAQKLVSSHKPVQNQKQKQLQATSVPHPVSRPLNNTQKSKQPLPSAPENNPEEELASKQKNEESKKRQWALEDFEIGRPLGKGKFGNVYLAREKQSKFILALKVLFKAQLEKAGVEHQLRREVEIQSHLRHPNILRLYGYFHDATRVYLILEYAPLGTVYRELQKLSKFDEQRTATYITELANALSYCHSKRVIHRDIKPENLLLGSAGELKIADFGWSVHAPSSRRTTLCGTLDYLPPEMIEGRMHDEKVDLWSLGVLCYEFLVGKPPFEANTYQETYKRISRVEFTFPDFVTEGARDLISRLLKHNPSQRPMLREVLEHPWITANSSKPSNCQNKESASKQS

Glycogen synthase kinase-3 beta (Homo sapiens), sequence (P49841 whole entry, looked up): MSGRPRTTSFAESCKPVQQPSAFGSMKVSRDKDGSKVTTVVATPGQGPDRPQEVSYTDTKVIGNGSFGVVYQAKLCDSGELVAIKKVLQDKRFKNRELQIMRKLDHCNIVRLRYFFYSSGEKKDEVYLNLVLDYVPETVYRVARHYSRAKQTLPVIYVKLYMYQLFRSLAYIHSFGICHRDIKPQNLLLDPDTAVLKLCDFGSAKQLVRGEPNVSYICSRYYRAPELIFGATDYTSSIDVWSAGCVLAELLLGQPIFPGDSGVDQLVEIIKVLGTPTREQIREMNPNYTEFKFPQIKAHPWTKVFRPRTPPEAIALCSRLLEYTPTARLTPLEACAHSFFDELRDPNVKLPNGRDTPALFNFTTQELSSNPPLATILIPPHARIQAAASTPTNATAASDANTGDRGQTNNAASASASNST
Casein kinase I isoform delta (Homo sapiens), sequence (P48730 whole entry, looked up, canonical isoform): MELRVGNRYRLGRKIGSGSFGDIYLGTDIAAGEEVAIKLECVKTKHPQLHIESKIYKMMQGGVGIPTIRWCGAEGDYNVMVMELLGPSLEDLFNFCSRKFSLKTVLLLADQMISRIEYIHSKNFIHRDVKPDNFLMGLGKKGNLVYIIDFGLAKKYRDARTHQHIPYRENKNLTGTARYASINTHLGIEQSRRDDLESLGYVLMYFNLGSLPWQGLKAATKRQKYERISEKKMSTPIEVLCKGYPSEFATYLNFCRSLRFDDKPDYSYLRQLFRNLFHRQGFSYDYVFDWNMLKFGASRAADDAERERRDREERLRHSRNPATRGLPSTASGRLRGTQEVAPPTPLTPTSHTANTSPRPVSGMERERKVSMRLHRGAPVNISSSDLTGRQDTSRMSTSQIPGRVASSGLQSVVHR
Mitogen-activated protein kinase 1 (Homo sapiens), sequence (P28482 whole entry): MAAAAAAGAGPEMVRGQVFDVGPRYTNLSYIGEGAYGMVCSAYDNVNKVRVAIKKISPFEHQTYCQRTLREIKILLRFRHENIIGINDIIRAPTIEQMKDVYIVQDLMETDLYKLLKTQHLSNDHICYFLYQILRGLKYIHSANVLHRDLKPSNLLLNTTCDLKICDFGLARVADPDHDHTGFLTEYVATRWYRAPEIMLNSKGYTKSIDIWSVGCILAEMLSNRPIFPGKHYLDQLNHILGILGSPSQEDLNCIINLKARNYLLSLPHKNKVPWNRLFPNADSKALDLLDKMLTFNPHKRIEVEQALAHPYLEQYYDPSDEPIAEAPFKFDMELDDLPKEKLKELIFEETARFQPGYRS
Tyrosine-protein kinase ABL1 (Homo sapiens), sequence (P00519 whole entry): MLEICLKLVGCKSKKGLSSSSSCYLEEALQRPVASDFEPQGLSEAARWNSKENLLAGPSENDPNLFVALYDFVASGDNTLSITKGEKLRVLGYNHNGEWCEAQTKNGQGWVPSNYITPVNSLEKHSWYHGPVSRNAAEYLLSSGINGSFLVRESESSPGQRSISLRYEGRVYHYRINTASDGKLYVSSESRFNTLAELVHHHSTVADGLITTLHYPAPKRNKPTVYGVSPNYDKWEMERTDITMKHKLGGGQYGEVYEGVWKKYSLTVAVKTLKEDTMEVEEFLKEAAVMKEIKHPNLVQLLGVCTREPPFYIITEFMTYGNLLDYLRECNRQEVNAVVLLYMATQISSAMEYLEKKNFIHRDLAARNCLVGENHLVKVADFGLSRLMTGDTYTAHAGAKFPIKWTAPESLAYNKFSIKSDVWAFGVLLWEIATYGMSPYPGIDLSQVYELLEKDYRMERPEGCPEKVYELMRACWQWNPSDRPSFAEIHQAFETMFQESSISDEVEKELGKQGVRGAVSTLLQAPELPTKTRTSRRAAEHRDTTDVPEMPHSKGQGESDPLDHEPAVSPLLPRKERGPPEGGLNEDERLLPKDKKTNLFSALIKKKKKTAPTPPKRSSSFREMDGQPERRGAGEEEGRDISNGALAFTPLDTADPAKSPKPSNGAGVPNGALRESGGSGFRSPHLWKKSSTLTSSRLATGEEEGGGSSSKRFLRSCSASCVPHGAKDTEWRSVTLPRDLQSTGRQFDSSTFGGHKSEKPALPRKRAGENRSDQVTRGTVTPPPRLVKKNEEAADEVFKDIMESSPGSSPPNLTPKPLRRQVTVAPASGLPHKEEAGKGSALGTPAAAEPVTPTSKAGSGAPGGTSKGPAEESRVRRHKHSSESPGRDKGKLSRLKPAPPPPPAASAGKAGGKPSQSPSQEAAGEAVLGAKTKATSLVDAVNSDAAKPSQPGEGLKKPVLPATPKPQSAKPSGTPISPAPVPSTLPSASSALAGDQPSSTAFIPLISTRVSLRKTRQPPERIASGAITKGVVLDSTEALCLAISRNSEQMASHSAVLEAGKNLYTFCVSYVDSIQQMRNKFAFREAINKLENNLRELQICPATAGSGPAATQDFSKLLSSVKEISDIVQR

| Structure (SMILES) | ΔTm [1] [°C] | ΔTm [2] | ΔTm [3] | ΔTm [4] | ΔTm [5] | ΔTm [6] |
| --- | --- | --- | --- | --- | --- | --- |
| COc1cc2nc(C)nc(N[C@H](C)c3cc(N)cc(C(F)(F)F)c3)c2cc1O[C@H]1CCOC1 | -0.37 | 0.99 °C | 0.27 °C | 0.96 °C | 0.04 °C | 0.75 °C |
| CCc1cnn2c(NCc3ccc[n+]([O-])c3)cc(N3CCCCC3CCO)nc12 (stereo not drawn) | 0.22 | – | 1.31 °C | 7.6 °C | 1.41 °C | -0.54 °C |
| C[S+]([O-])c1ccc(-c2nc(-c3cccc(I)c3)c(-c3ccncc3)[nH]2)cc1 (stereo not drawn) | 0.33 | -0.2 °C | 2.61 °C | 5.08 °C | -1.08 °C | -1.53 °C |
| O=C(NC1CCNCC1)c1n[nH]cc1NC(=O)c1c(Cl)cccc1Cl | 0.36 | – | 0.04 °C | 11.4 °C | -0.04 °C | -1.05 °C |
| CCN1CCN(Cc2ccc(Nc3ncc(F)c(-c4cc(F)c5nc(C)n(C(C)C)c5c4)n3)nc2)CC1 | 3.44 | – | 4.97 °C | 11.1 °C | 1.41 °C | 3.81 °C |
| CN(C)CCCN1c2ccccc2Sc2ccc(Cl)cc21 | 0.03 | 0.8 °C | 0.05 °C | -0.47 °C | 0.34 °C | -0.47 °C |
| CCc1ccc(N(CC(C)C)S(=O)(=O)c2ccc(OCC3CCOCC3)c(CO)c2)cc1 | -3.79 | 0.33 °C | 0.71 °C | 0 °C | 0.2 °C | -8.48 °C |
| CCCS(=O)(=O)N[C@H]1C[C@@H](N(C)c2ncnc3[nH]ccc23)C1 | 1.02 | 0.96 °C | 0.73 °C | 1.39 °C | 0.29 °C | 3.25 °C |
| COc1cc2ncnc(Nc3cccc(O)c3)c2cc1OC | 8.2 | – | 2.54 °C | 3.7 °C | 0.61 °C | 2.79 °C |
| COC[C@@H](C)N[C@H]1CC[C@H](Nc2cc(-c3cccc(NCC4(C#N)CCOCC4)n3)c(Cl)cn2)CC1 | 0.33 | -1.43 °C | 0.03 °C | -0.08 °C | 0.43 °C | 0.38 °C |
| COC(=O)c1sccc1S(=O)(=O)Nc1ccc(Nc2ccccc2)cc1OC | 0.48 | 0.72 °C | 0.45 °C | -0.37 °C | -2.78 °C | -2.34 °C |
| CCS(=O)(=O)c1ccc(OC)c(Nc2ncc(-c3cccc(F)c3)o2)c1 | 2.1 | 0.14 °C | -0.13 °C | -1.15 °C | 0.11 °C | 0.2 °C |
| CCOC(=O)c1ccc(CN(Cc2ccc(-c3cccc(S(C)(=O)=O)c3)cc2)S(=O)(=O)c2c(C)cc(C)cc2C)o1 | -2.07 | -2 °C | -1.52 °C | -0.28 °C | -3 °C | -3.1 °C |
| COc1ccc(N(C(=O)Nc2c(C)cccc2C)c2cc(Nc3ccc(N4CCN(C)CC4)cc3)ncn2)c(OC)c1 | – | 0.7 °C | 2.65 °C | 3.75 °C | 0.48 °C | 10.1 °C |
| Nc1ncc2c(n1)-c1c([nH]c3ccc(C4CC4)cc13)CCCC2 | 0.19 | -0.43 °C | -0.06 °C | 2.09 °C | 0.41 °C | -0.12 °C |
| CNC(=O)c1nnc(NC(=O)C2CC2)cc1Nc1cccc(-c2ncn(C)n2)c1OC | 3.38 | 0.57 °C | 0.11 °C | 5.87 °C | 0.36 °C | 0.41 °C |
| CC(C)(C)c1cnc(CSc2cnc(NC(=O)C3CCNCC3)s2)o1 | 0.04 | – | 1.29 °C | 8.72 °C | 0.73 °C | 4.45 °C |
| Cc1cn(CCN2CCN(c3ccccc3-c3cc(C#N)cc(C(=O)NCCCN4CCCC4)c3)CC2)c2ccccc12 | 0.13 | 0.91 °C | -2.16 °C | -0.98 °C | 0.52 °C | -0.16 °C |

| Structure (SMILES) | ΔTm [1] [°C] | ΔTm [2] | ΔTm [3] | ΔTm [4] | ΔTm [5] | ΔTm [6] |
| --- | --- | --- | --- | --- | --- | --- |
| CCN1C(=O)/C(=C(\NC2CCN(C)CC2)c2ccc3c(c2)OCO3)c2cc(C(C)=O)ccc21 | 0.4 | 0.54 °C | 1.8 °C | 0.62 °C | 0.05 °C | 0.02 °C |
| N[C@@H]1CCCC[C@H]1Oc1ccc2ncc(-c3cc4ccccc4o3)n2n1 | 0.63 | 1.2 °C | 1.01 °C | 4.43 °C | 0.17 °C | 1.07 °C |
| O=C(CNCc1cc2ccccc2[nH]1)N[C@H]1CC[C@@H](c2nc3ccccc3[nH]2)CC1 | 0.13 | 0.52 °C | 0.18 °C | -0.57 °C | 0.34 °C | -0.41 °C |
| CC1(C)C(=O)N([C@H]2CCc3c(O)cccc32)c2nc(Nc3cccc(CN4CCCC4)c3)ncc21 | – | 6.13 °C | 2.09 °C | 6.72 °C | 5.19 °C | 12.8 °C |
| Cc1cc(CN)cc(C)c1-c1ncn(C)c1-c1ccnc2cc(F)ccc12 | -0.08 | 0.32 °C | 0.37 °C | -0.11 °C | 0.29 °C | 0.25 °C |
| CN(CC(=O)Nc1ccc(F)c(F)c1F)C(=O)c1ccc2c(c1)OCCO2 | 0.3 | 0.89 °C | 0.08 °C | -0.75 °C | 0.49 °C | -0.17 °C |
| COc1ccc(F)c(F)c1C(=O)c1cnc(NC2CCN(S(C)(=O)=O)CC2)nc1N | 0.33 | – | 0.3 °C | 7.07 °C | 0.27 °C | 0.02 °C |
| O=C(Cc1ccccc1[N+](=O)[O-])Nc1ccc(-c2ccc(C(O)(C(F)(F)F)C(F)(F)F)cc2F)cc1 | 0.67 | 2.11 °C | -0.86 °C | -0.71 °C | -0.87 °C | -1.59 °C |
| Cc1cc2c(ncn2C2(C)CN(C(=O)c3ccn(CC4CCN([C@H]5C=CCCCC5)CC4)c3)C2)c(N)n1 | 0.14 | 1.09 °C | -0.14 °C | -0.26 °C | 0.62 °C | -1 °C |
| C=C(F)C(=O)N1CCN(c2nc(OC[C@@H]3CCCN3C)nc3c2CCN(c2cccc4cccc(Cl)c24)C3)C[C@@H]1CC#N | -0.03 | 0.01 °C | 0.31 °C | 0.36 °C | 0.14 °C | -0.49 °C |
| COc1cc(C(N)=O)ccc1Nc1ncc2c(n1)N(CCC(C)C)[C@H](C)C(=O)N2C | 1.42 | -0.37 °C | 0.51 °C | 0.01 °C | -6.61 °C | -0.69 °C |
| O=C(Nc1ccc(OC(F)(F)Cl)cc1)c1cnc(N2CC[C@@H](O)C2)c(-c2cc[nH]n2)c1 | – | 1.08 °C | 0.99 °C | 0 °C | 0.21 °C | 0.17 °C |
| O=C1NC(=NCc2cccs2)SC1=Cc1ccc2ncccc2c1 | 2.9 | – | 0.75 °C | 3.78 °C | 0.66 °C | -0.94 °C |
| NS(=O)(=O)c1ccc(Nc2nc(OCC3CCCCC3)c3nc[nH]c3n2)cc1 | 5.71 | – | 0.51 °C | 5.83 °C | 2.65 °C | 7.68 °C |
| Cc1ccc(-n2nc(C(C)(C)C)cc2NC(=O)Nc2ccc(OCCN3CCOCC3)c3ccccc23)cc1 | – | 1.17 °C and 1.39 °C | 3.31 °C and 1.35 °C | 3.17 °C and 2.68 °C | 0.43 °C and 1.14 °C | 0.18 °C and 0.11 °C |
| Cc1nc2cccnc2n2c(-c3cc(C(C)(C)O)ncc3Cl)nnc12 | -0.85 | 0.85 °C | 0.33 °C | -0.45 °C | 0.31 °C | -0.06 °C |
| Cc1nc2ccccc2c(-c2ccc3c4c(ccnc24)CCO3)c1[C@H](OC(C)(C)C)C(=O)O | -0.44 | 0.2 °C | 0.28 °C | -0.88 °C | 0.3 °C | -0.03 °C |
